Experimental data: PubChem BioAssay (NCATS)
Inconclusive results are not listed. Active and inactive are the calls of the source. Calls follow the shape of the dose curve; as a rule, active = well fitted curve in the direction sought with a large enough effect; inconclusive = small, poorly fitted or top-dose-only effect, or another doubt; inactive = no such curve, though single readings can be large; an effect the other way counts as inactive or inconclusive.

Legend:
[1] = qHTS of pediatric cancer cell lines to identify multiple opportunities for drug repurposing: Primary screen for U-2 OS cells (AID 1347096); also: nearly all actives have a fitted effect of over 50% in size
Method in brief: (§1)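 Cells (500-1,000/well) in growth media were settled 5 h at 37 degrees C, then given compounds for 48 h. Viability was read as CellTiter-Glo luminescence. Primary runs used MIPE at 11 points (0.78 nM-46 µM) and NPC at 8 points (0.59 nM-46 µM); follow-ups used 11 points.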

[2] = qHTS of pediatric cancer cell lines to identify multiple opportunities for drug repurposing: Primary screen for Saos-2 cells (AID 1347097); also: nearly all actives have a fitted effect of over 40% in size
Method in brief: (§2)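 Quantitative HTS format: each compound titrated (MIPE 11 points from 0.78 nM, NPC 8 points from 0.59 nM) onto cells plated 5 hours earlier. After 48 h at 37 degrees C, CellTiter-Glo luminescence was recorded.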

[3] = qHTS of pediatric cancer cell lines to identify multiple opportunities for drug repurposing: Primary screen for SK-N-SH cells (AID 1347098);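 also: DMSO served as neutral control and bortezomib at 2.3 µM as positive control; nearly all actives have a fitted effect of over 65% in size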
Method in brief: (§3)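 Cells (500-1,000/well) rested 5 h, then received compounds for 48 h; metabolically active cells were measured by CellTiter-Glo luminescence. Final concentrations spanned up to 46 µM (MIPE, 11-point) or 0.59 nM-46 µM (NPC, 8-point) in primary screens, 11-point in follow-ups.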

[4] = qHTS of pediatric cancer cell lines to identify multiple opportunities for drug repurposing: Primary screen for NB1643 cells (AID 1347099); also: nearly all actives have a fitted effect of over 50% in size
Method in brief: as §2

[5] = qHTS of pediatric cancer cell lines to identify multiple opportunities for drug repurposing: Primary screen for LAN-5 cells (AID 1347100)
Method in brief: as §1

[6] = qHTS of pediatric cancer cell lines to identify multiple opportunities for drug repurposing: Primary screen for BT-12 cells (AID 1347101); also: nearly all actives have a fitted effect of over 25% in size
Method in brief: as §3

[7] = qHTS of pediatric cancer cell lines to identify multiple opportunities for drug repurposing: Primary screen for Rh18 cells (AID 1347102); also: nearly all actives have a fitted effect of over 65% in size
Method in brief: as §1

[8] = qHTS of pediatric cancer cell lines to identify multiple opportunities for drug repurposing: Primary screen for OHS-50 cells (AID 1347103); also: nearly all actives have a fitted effect of over 40% in size
Method in brief: as §3

[9] = qHTS of pediatric cancer cell lines to identify multiple opportunities for drug repurposing: Primary screen for RD cells (AID 1347104); also: nearly all actives have a fitted effect of over 55% in size
Method in brief: as §2

[10] = qHTS of pediatric cancer cell lines to identify multiple opportunities for drug repurposing: Primary screen for MG 63 (6-TG R) cells (AID 1347105); also: nearly all actives have a fitted effect of over 50% in size
Method in brief: as §2

[11] = qHTS of pediatric cancer cell lines to identify multiple opportunities for drug repurposing: Primary screen for Rh30 cells (AID 1347107); also: series mostly up to about 46 µM; nearly all actives have a fitted effect of over 75% in size
Method in brief: as §1

[12] = qHTS of pediatric cancer cell lines to identify multiple opportunities for drug repurposing: Primary screen for Rh41 cells (AID 1347108);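 also: series mostly up to about 46 µM; luminescence drop marks cytotoxic hits; nearly all actives have a fitted effect of over 70% in size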
Method in brief: as §2

[13] = qHTS of pediatric cancer cell lines to identify multiple opportunities for drug repurposing: Primary screen for control Hh wild type fibroblast cells (AID 1347106);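 also: series mostly up to about 46 µM; a drop in luminescence marks cytotoxicity and a rise apparent proliferation; nearly all actives have a fitted effect of over 55% in size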
Method in brief: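 Viability after 48 h compound treatment at 37C, 500-1,000 cells/well, read as ATP luminescence with CellTiter-Glo. Primary screens used 11-point (MIPE, 0.78 nM-46 µM) or 8-point (NPC, 0.59 nM-46 µM) final concentrations; follow-up screens used 11-point dilutions.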

[14] = qHTS of pediatric cancer cell lines to identify multiple opportunities for drug repurposing: Confirmatory screen for NB1643 cells (AID 1347109); also: nearly all actives have a fitted effect of over 45% in size
Method in brief: as §1

[15] = qHTS of pediatric cancer cell lines to identify multiple opportunities for drug repurposing: Confirmatory screen for A673 cells (AID 1347110);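 also: cells exposed to compound for 48 h before the viability read; nearly all actives have a fitted effect of over 65% in size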
Method in brief: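 Cells plated at 500-1,000/well were treated five hours later with multi-point dilutions up to 46 µM final. After two days, CellTiter-Glo was added and luminescence read.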

[16] = qHTS of pediatric cancer cell lines to identify multiple opportunities for drug repurposing: Confirmatory screen for DAOY cells (AID 1347114); also: nearly all actives have a fitted effect of over 65% in size
Method in brief: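 Viability measured as metabolically active cells via CellTiter-Glo luminescence following 48 hours of compound exposure, 11-point dilutions in confirmatory testing. 500-1,000 cells/well plated 5 hours before dosing; controls were DMSO and 2.3 µM bortezomib.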

[17] = qHTS of pediatric cancer cell lines to identify multiple opportunities for drug repurposing: Confirmatory screen for NB-EBc1 cells (AID 1347115);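 also: cells exposed to compound for 48 h before the viability read; nearly all actives have a fitted effect of over 45% in size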
Method in brief: as §1

Measured: Potency

CN(C)CCN1C(=O)c2ccccc2N(C)c2ccccc21
inactive: [1] | [2] | [3] | [4] | [5] | [6] | [7] | [8] | [9] | [10] | [11] | [12]

C=C[C@@]1(C)CC(=O)[C@]2(O)[C@@]3(C)[C@@H](O)CCC(C)(C)[C@@H]3[C@H](O)[C@H](OC(C)=O)[C@@]2(C)O1
inactive: [1] | [2] | [3] | [4] | [5] | [6] | [7] | [10] | [13] | [11] | [14] | [15] | [16] | [17]

Cl/C(=C\n1cncn1)c1ccc(Cl)cc1Cl
inactive: [1] | [2] | [3] | [4] | [5] | [6] | [7] | [8] | [9] | [13] | [11]

Cc1cc2c(OCC(CNC(C)(C)C)OC(=O)c3ccccc3)cccc2[nH]1 (stereo not given)
inactive: [1] | [2] | [3] | [4] | [5] | [6] | [8] | [9] | [10] | [13] | [11] | [12]

Cc1c(-c2ccccc2)oc2c(C(=O)OCCN3CCCCC3)cccc2c1=O
inactive: [1] | [2] | [3] | [4] | [5] | [6] | [7] | [8] | [9] | [13] | [11] | [12]

CC(C)[C@@H]1CC[C@@H](C)CC1=O
inactive: [1] | [2] | [3] | [4] | [5] | [6] | [7] | [8] | [10] | [13] | [11] | [12]

O=C(NC1CCN(CCc2c[nH]c3ccccc23)CC1)c1ccccc1
inactive: [1] | [2] | [3] | [4] | [5] | [6] | [7] | [9] | [10] | [13] | [11] | [12]

CC(=O)OCC(=O)[C@H]1CC[C@H]2[C@@H]3CCC4=CC(=O)CC[C@]4(C)[C@H]3CC[C@]12C
inactive: [1] | [2] | [3] | [4] | [5] | [6] | [7] | [10] | [13] | [11] | [12]

CC(=O)O[C@]1(C(C)=O)CC[C@H]2[C@@H]3C=C(C)C4=CC(=O)CC[C@]4(C)[C@H]3CC[C@@]21C
inactive: [1] | [2] | [3] | [4] | [5] | [6] | [7] | [10] | [13] | [11] | [12]

CC(C)(C)CC(C)(C)c1ccc(O)c(-n2nc3ccccc3n2)c1
inactive: [1] | [2] | [3] | [4] | [5] | [6] | [7] | [9] | [10] | [13] | [11] | [12]

N#C/C(=C1\SCC(c2ccccc2Cl)S1)n1ccnc1 (stereo not given)
inactive: [1] | [2] | [3] | [4] | [5] | [6] | [9] | [10] | [13] | [11] | [12]

Cc1cn([C@H]2C[C@H](F)[C@@H](CO)O2)c(=O)[nH]c1=O
inactive: [1] | [2] | [3] | [4] | [6] | [8] | [9] | [10] | [13] | [11] | [12]

CN1CCC(OC(c2ccccc2)c2ccccc2)CC1
inactive: [1] | [2] | [3] | [4] | [5] | [7] | [10] | [13] | [11]

Cc1ccc(-c2ncc(Cl)cc2-c2ccc(S(C)(=O)=O)cc2)cn1
inactive: [1] | [2] | [3] | [4] | [6] | [8] | [9] | [10] | [13] | [11] | [12]

CC(C)[N+](C)(C)CC(O)COc1cccc2ccccc12 (stereo not given)
inactive: [1] | [2] | [3] | [4] | [5] | [7] | [9] | [10] | [13] | [11] | [12]

NS(=O)(=O)c1ccc(Cl)c(S(N)(=O)=O)c1
inactive: [1] | [2] | [3] | [4] | [6] | [7] | [8] | [9] | [10] | [13] | [11] | [12]

C=CCN1CCc2nc(N)sc2CC1
inactive: [1] | [2] | [3] | [4] | [6] | [7] | [8] | [9] | [10] | [13] | [11] | [12]

CCOc1ccccc1OCCN[C@H](C)Cc1ccc(OC)c(S(N)(=O)=O)c1
inactive: [1] | [2] | [3] | [4] | [6] | [8] | [9] | [10] | [13] | [11]

CC[N+](C)(CC)CCOC(=O)C(O)(c1ccccc1)C1CCCCC1 (stereo not given)
inactive: [1] | [2] | [3] | [5] | [6] | [7] | [8] | [9] | [10] | [11] | [12]

CCN1CCN(C(=O)N[C@@H](C(=O)N[C@@H]2C(=O)N3C(C(=O)O)=C(CSc4nnnn4C)CS[C@H]23)c2ccc(O)cc2)C(=O)C1=O
inactive: [1] | [2] | [3] | [5] | [6] | [7] | [8] | [9] | [10] | [13] | [11] | [12]

FC1(F)C(F)(F)C(F)(F)C2(F)C(F)(F)C(F)(F)C(F)(F)C(F)(F)C2(F)C1(F)F (stereo not given)
inactive: [1] | [2] | [3] | [4] | [6] | [7] | [8] | [9] | [10] | [13] | [11]
